The record followed here is paper PMC12670160, “A drug-repurposing screen of FDA- and EMA-approved drugs identifies two NF-κB inhibitors active against eumycetoma” (Journal of Antimicrobial Chemotherapy, 2025).

Structures can show the parent of a compound that is named as a salt. Hit rate of the full screen: of about 5,300 compounds, about 130 (2.5%) showed an effect of 50% or more. What follows is part of a selection rich in strong results, with near analogues and random picks from the rest.

The test concerns M. mycetomatis strain mm55. The note with it: primary screen, metabolic activity vs growth control; 96 h, 2 µM; inhibitor.
Regarding `C=CC1=C(C)c2cc3[nH]c(cc4nc(cc5[nH]c(cc1n2)c(C)c5CCC(=O)O)C(CCC(=O)OC)=C4C)[C@@]1(C)C3=CC=C(C(=O)OC)[C@H]1C(=O)OC` [ONC0001491, verteporfin], the “% viability” value worked out at 55.47%.

As to `COC(=O)CC1CC(c2ccc(O)cc2)=NO1` (stereo not drawn) [ONC0001839, iso1], the “% viability” value stood at 78.97%. For the molecule `CN1CCCC1c1cccnc1` (stereo not drawn) [ONC0005499, nicotine bitartrate], the “% viability” value is 91%. Consider `CN(C)c1ccc(-c2nc3c(N4CCN(CC(=O)Nc5nccs5)CC4)c(Cl)cnc3[nH]2)cc1` [ONC0004963, cct129202], for which the “% viability” value worked out at 95.03%. In the case of `CC(=O)[C@@]12OC(C)(c3ccccc3)O[C@@H]1C[C@H]1[C@@H]3CCC4=CC(=O)CC[C@]4(C)[C@H]3CC[C@@]12C` (stereo partly drawn) [ONC0002369, algestoneacetophenide], the “% viability” value was found to be 99.76%. Consider `O=C(O)CCn1c2c(c3ccccc31)C[C@H](NS(=O)(=O)c1ccc(F)cc1)CC2` [ONC0000918, ramatroban], for which the “% viability” value was found to be 93.57%. In the case of `Nc1ccc(C(=O)Oc2ccccc2)c(O)c1` [ONC0003304, phenyl aminosalicylate], the “% viability” value stood at 56.4%. Turning to `CCCCCCCCCCCCCCCCCC(=O)OCC(O)[C@H]1OC[C@H](O)[C@H]1O` (stereo partly drawn) [ONC0002989, sorbitanmonostearate], the “% viability” value worked out at 79.74%. For `OC(Cn1cncn1)(Cn1cncn1)c1ccc(F)cc1F` [ONC0005572, fluconazole], the “% viability” value turned out to be 73.77%. In the case of `CC(C)(N)CC12CC3CC(CC(C3)C1)C2` [ONC0004056, somantadine] it was 120.7%; in that of `CN1CCC2=C(C1)C(c1ccccc1)c1ccccc12` (stereo not drawn) [ONC0001922, phenindamine], 47.96%. For the molecule `N[C@@H](CC(=O)N1CCn2c(nnc2C(F)(F)F)C1)Cc1n[nH]c2c(F)c(F)ccc12` [ONC0001660, pk44 phosphate], the “% viability” value is reported as 33.36%. Consider `C[C@@]1(O)[C@H](O)[C@@H](CO)O[C@H]1n1cnc2c(=O)[nH]c(N)nc21` [ONC0005603, 2cmethylguanosine], for which the “% viability” value is listed as 96.86%. With `CC1(C)OC2(C)C(O)CC1CC2O` (stereo not drawn) [ONC0003817, epomediol] the figure was 42.26%; with `CCS(=O)(=O)N1CCC[C@@H]2CN3CCc4cc(OC)ccc4[C@@H]3C[C@@H]21` [ONC0002617, rs79948], 85.43%. With `COC(=O)C1=C(C)NC(C)=C(C(=O)O[C@@H]2CCCN(Cc3ccccc3)C2)[C@@H]1c1cccc([N+](=O)[O-])c1` (racemic) [ONC0004618, benidipine hydrochloride], the “% viability” value was found to be 66.69%. With `COC(=O)[C@H](CCCNC(=N)N)NS(=O)(=O)c1ccc(C)cc1` [ONC0004976, tame], the “% viability” value was 63.05%. Turning to `NCCNc1ccc(NCCN)c2c1C(=O)c1ccncc1C2=O.O=C(O)/C=C\C(=O)O.O=C(O)/C=C\C(=O)O` [ONC0000916, pixantrone dimaleate], the “% viability” value was found to be 85.22%. As for `CN1CCC2=C(C1)c1ccccc1Cc1ccccc12` [ONC0005445, setiptiline], the “% viability” value was 113.1%. As for `C[C@@H](c1nc(-c2ccc(C#N)cc2)cs1)[C@](O)(Cn1cncn1)c1cc(F)ccc1F` [Isavuconazole], the “% viability” value was determined as 3.591%. On to `C=C[C@H]1C[N@@]2CC[C@H]1C[C@H]2[C@H](O)c1ccnc2ccc(OC)cc12` [ONC0003402, quinine], for which the “% viability” value worked out at 78.04%. As for `C=C[C@@]1(C)CC(=O)[C@]2(O)[C@@]3(C)[C@@H](O)CCC(C)(C)[C@@H]3[C@H](OC(=O)CCN(C)C)[C@H](OC(C)=O)[C@@]2(C)O1` [ONC0002915, colforsindaproate], the “% viability” value came to 95.97%. As to `N[C@@H](CC(=O)NO)C(=O)O` [ONC0005577, lasparaginenhydroxy], the “% viability” value is 46.79%. As for `C[C@@H]1[C@H](O)[C@@H](C)/C=C/C=C/CC/C=C/C=C/C=C/C=C/[C@H](O[C@@H]2O[C@H](C)[C@@H](O)[C@H](N)[C@@H]2O)C[C@@H]2O[C@](O)(C[C@@H](O)[C@H](O)CC[C@@H](O)C[C@@H](O)C[C@@H](O)CC(=O)O[C@H]1C)C[C@H](O)[C@H]2C(=O)O` [ONC0002036, nystatin], the “% viability” value was 93.36%. `C[C@@]12CC[C@@H]3[C@@](CC[C@H]4[C@@]3(C)CCC[C@@]4(C)C(=O)O)(CC1=O)C2` [ONC0002858, isosteviol]: the “% viability” value is listed as 83.56%. `Oc1ccc(C2(c3ccccc3F)CCC(F)(F)CC2)cc1` [ONC0000174, ac186]: the “% viability” value came to 93.25%. Regarding `O=c1c2ccccc2nc2n1CCc1c-2[nH]c2ccccc12` [ONC0004955, rutaecarpine rutecarpine], the “% viability” value is listed as 80.68%. As for `Clc1ccc(CSC(Cn2ccnc2)c2ccc(Cl)cc2Cl)cc1` (stereo not drawn) [ONC0000678, sulconazole nitrate], the “% viability” value was 120.3%. As to `CC[C@H](C)[C@@H]([C@@H](CC(=O)N1CCC[C@H]1[C@H](OC)[C@@H](C)C(=O)N[C@@H](Cc1ccccc1)c1nccs1)OC)N(C)C(=O)[C@@H](NC(=O)[C@H](C(C)C)N(C)C)C(C)C` [ONC0003667, dolastin10], the “% viability” value is on record as 74.88%. In the case of `CN1c2c(nc(N)[nH]c2=O)NC[C@@H]1CNc1ccc(C(=O)N[C@@H](CCC(=O)O)C(=O)O)cc1` [ONC0002220, levomefolate calcium] it was 182.5%. Take `CC(C)[C@@H]1CC[C@@H](C)C[C@H]1O` [ONC0003141, levomenthol]: the “% viability” value came out at 69.71%.

With `CC(C)(C)c1ccc(S(=O)(=O)/C=C/C#N)cc1` [bay117085], the “% viability” value is 1.843%. Turning to `C[C@@H](O)[C@H]1C(=O)N2C(C(=O)[O-])=C([C@H]3CCCO3)S[C@H]12.C[C@@H](O)[C@H]1C(=O)N2C(C(=O)[O-])=C([C@H]3CCCO3)S[C@H]12.O.O.O.O.O.[Na+].[Na+]` [ONC0000335, faropenem sodium hemipentahydrate], the “% viability” value was found to be 95.52%.

On to `CC(C)NCC(O)c1ccc(O)c(O)c1` (stereo not drawn) [ONC0000608, isoproterenol hydrochloride], for which the “% viability” value turned out to be 81.88%. Regarding `CC(C)N[C@H]1CCn2c(=O)[nH]c3cccc(c32)[C@@H]1O` [ONC0003872, zilpaterol], the “% viability” value amounted to 87.84%. Turning to `CCCN1CCO[C@@H]2c3cc(O)ccc3OC[C@H]21` [ONC0000309, pd128907], the “% viability” value is 42.57%. On to `O=C(CNC(=O)c1cccc(C(F)(F)F)c1)N[C@@H]1CCN(Cc2ccc(Cl)cc2)C1` [ONC0002608, teijincompound1], for which the “% viability” value is given as 76.98%. With `Cc1cc(CCC[C@H](CC(=O)NO)C(=O)N[C@H](C(=O)N[C@H](C)c2ccccc2)C(C)(C)C)ccc1-c1ccccc1` [ONC0002525, uk356618] the figure was 62.33%. Regarding `CC(C)(C)c1cc(C=C(C#N)C#N)cc(C(C)(C)C)c1O` [ONC0004560, tyrphostin 9 sf 6847], the “% viability” value turned out to be 1.693%. In the case of `COc1nc(C)nc(Cl)c1N=C1NCCN1` [ONC0003528, moxonidine] it was 108%. As to `CN1CCN2c3c(cccc31)[C@@H]1CN(CCCC(=O)c3ccc(F)cc3)CC[C@@H]12` [ONC0001244, lumateperone tosylate], the “% viability” value worked out at 56.09%. In the case of `C/C=C(\C)C(=O)O[C@H]1[C@H](OC(C)=O)[C@@]2(CO)C(CC1(C)C)C1=CCC3[C@@]4(C)CCC(O[C@@H]5O[C@H](C(=O)O)[C@@H](O[C@@H]6O[C@H](CO)[C@@H](O)[C@H](O)[C@H]6O)[C@H](O)[C@H]5O[C@@H]5O[C@H](CO)[C@@H](O)[C@H](O)[C@H]5O)[C@](C)(CO)C4CC[C@@]3(C)[C@]1(C)C[C@H]2O` (stereo partly drawn) [ONC0002310, escin] it was 67.54%.

For the molecule `Oc1ccc([C@H]2COc3cc(O)ccc3C2)cc1` [ONC0004406, equol], the “% viability” value is 119.9%. On to `COc1cc2c(Nc3ccc(NC(=O)c4ccccc4)cc3)ncnc2cc1OCCCN1CCOCC1` [ONC0003607, zm447439], for which the “% viability” value is recorded as 145.2%. For `CCn1c(-c2nonc2N)nc2cnc(Oc3cccc(NC(=O)c4ccc(OCCN5CCOCC5)cc4)c3)cc21` [ONC0002474, gsk269962], the “% viability” value is 46.2%. In the case of `CC(C)(C)c1cc(C(C)(C)C)c2c(c1)C(O)(C(F)(F)F)C(=O)O2` (stereo not drawn) [ONC0001539, racbhff] it was 123.7%; in that of `CN/C(=N/CCSCc1nc[nH]c1C)NC#N` [ONC0000657, cimetidine], 137.7%; in that of `CC(=O)NC1=NN(C(C)=O)C(C)(c2ccccc2)S1` (stereo not drawn) [ONC0002658, k858], 49.67%. Regarding `Cc1cccc(Oc2nc3c(C)cccn3c(=O)c2/C=C(\C#N)c2nc3ccccc3s2)c1` [ONC0001281, ccg63802], the “% viability” value was determined as 68.65%. In the case of `CC/C(=C(\c1ccc(O)cc1)c1ccc(OCCN(C)C)cc1)c1ccccc1` [ONC0002197, afimoxifene] it was 79.17%. With `Cc1ccc(-c2ncccn2)c(C(=O)N2C[C@H](COc3ccc(F)cn3)CC[C@H]2C)c1` [ONC0005570, filorexant] the figure was 73.84%.

`Nc1nc2c(c(=O)[nH]1)NC(CNc1ccc(C(=O)N[C@@H](CCC(=O)O)C(=O)O)cc1)CN2` (stereo partly drawn) [ONC0005519, tetrahydrofolicacid]: the “% viability” value worked out at 129.8%. For `CS(=O)(=O)c1ccc(-c2cnc(N)c(C(=O)Nc3ccccc3)n2)cc1` [ONC0004547, ve821], the “% viability” value is reported as 76.73%. With `CCCCCCCCCCCCCCC[C@@H](O)[C@@H](N)CO` [ONC0003442, dihydrosphingosine derythro] the figure was 75.68%; with `COC1/C=C/OC2(C)Oc3c(C)c(O)c4c(O)c(c(/C=N/N=C/N5CCCCC5)c(O)c4c3C2=O)NC(=O)/C(C)=C\C=C\C(C)C(O)C(C)C(O)C(C)C(OC(C)=O)C1C` (stereo not drawn) [ONC0003798, fce22250], 33.52%. In the case of `CCCCCCCCCCCCCC[C@@H](O)[C@@H](O)[C@@H](N)CO` [ONC0003465, phytosphingosine], the “% viability” value is on record as 45.49%. Regarding `CCN(CCCOc1ccc2c(Nc3cc(CC(=O)Nc4cccc(F)c4)n[nH]3)ncnc2c1)CCOP(=O)(O)O` [ONC0002222, azd1152], the “% viability” value came out at 73.5%.
